AmpC inh detg = inhibitors of E. coli AmpC beta-lactamase with detergent | AmpC hydrolysis of nitrocefin, absorbance 480 nm, 0.01% Triton | Potency, µM (series often up to 114 µM), for the others: top-dose activity change, negative = inhibition, usual class: inhibitors | actives 0.041% (n = 370,000);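 further: potency means the concentration at half of the fitted maximal effect; 0% = no-compound wells and -100% = no-enzyme wells; nearly all actives have a fitted effect of over 25% in size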
Target sequence (P00811 whole entry, looked up): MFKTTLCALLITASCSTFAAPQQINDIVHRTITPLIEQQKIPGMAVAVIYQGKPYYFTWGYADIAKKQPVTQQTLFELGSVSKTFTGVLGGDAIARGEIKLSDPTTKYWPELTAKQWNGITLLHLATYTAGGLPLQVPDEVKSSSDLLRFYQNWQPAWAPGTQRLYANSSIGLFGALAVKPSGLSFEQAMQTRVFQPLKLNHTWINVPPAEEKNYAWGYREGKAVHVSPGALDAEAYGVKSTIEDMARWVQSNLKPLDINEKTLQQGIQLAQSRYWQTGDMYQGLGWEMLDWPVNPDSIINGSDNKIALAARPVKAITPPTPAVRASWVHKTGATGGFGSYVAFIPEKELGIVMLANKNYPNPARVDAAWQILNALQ
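20 mM phosphate pH 7.0 + 0.01% (detergent screen) or 0.0001% Triton X-100; 5.3 nM AmpC reagent; cpd preinc 15 min RT; nitrocefin (800 uM stock) to start; A480 q20 s × 4 min; Activity was normalised to no-enzyme and no-compound control wells.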
AMA1 RON2 block = inhibitors of Plasmodium falciparum AMA1-RON2 interaction; AlphaScreen AMA1-biotinylated RON2 peptide binding; Potency, µM (series often up to 58.2 µM), for the others: at the highest dose activity change, negative = inhibition, most hits filed as inhibitors; actives 0.2% (n = 360,000);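 further: potency means the concentration at half of the fitted maximal effect; 0% = vehicle wells and -100% = peptide control; nearly all actives have a fitted effect of over 45% in size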
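AMA1 (3D7) with his tag at 25 nM final met compounds first, then biotinylated RON2 peptide at 25 nM; detection used donor plus acceptor beads, 10 µg/mL apiece, read by AlphaScreen after 30 min at room temperature.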
NS1 inh = inhibitors of influenza NS1 protein function | Potency, µM (titrated, usually from 46.1 µM), inactives show top-dose activity, positive = more growth | actives 0.4% (n = 270,000) | AID 2326; calls by dose curve; further: potency means the concentration at half of the fitted maximal effect; actives are rising curves; nearly all actives have a fitted effect of over 50% in size
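S. cerevisiae expressing influenza A NS1, grown in glucose, washed, then diluted 1:100 into pH 6.0 -URA galactose medium with 23 nl compound. Growth recovery read as OD600; NS1-free strain serves as control.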
AmpC no deterg = blocks E. coli AmpC beta-lactamase in detergent-free assay | actives 0.52% (n = 330,000) | AmpC nitrocefin hydrolysis, absorbance 480 nm, 0.0001% Triton | Potency, µM (series often up to 57.1 µM), for inactives: top-dose activity change, negative = inhibition, actives largely listed as inhibitors;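 further: potency means the concentration at half of the fitted maximal effect; plate controls were no compound for no effect and no enzyme for full effect; nearly all actives have a fitted effect of over 20% in size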
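20 mM phosphate pH 7.0 + 0.01% (detergent screen) or 0.0001% Triton X-100; 5.3 nM AmpC reagent; cpd preinc 15 min RT; nitrocefin (800 uM stock) to start; A480 q20 s × 4 min; Activity was normalised to no-enzyme and no-compound control wells.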
NS1 inh valid = influenza NS1 function inhibition validation | shares compounds with NS1 inh | influenza NS1 function cell assay, 15-point titration | activity change, negative = inhibition, % at 32.9 µM | 1,400 tested, under 10 active | AID 492980; calls by dose curve; further: 0% is about no effect
PR8 titer = reduces influenza A/PR/8/34 replication in MDCK cells; shares compounds with NS1 inh; virus titer (log TCID50), log10 TCID50 at 5 µM; actives 30% (n = 95); MDCK infected influenza A/PR/8/34, virus titer TCID50; active compounds read low; call rule not given here
Active calls of the source: *; ? = inconclusive; / = not tested or not shown. Hits are enriched below; roughly 0.86% of the tested compounds scored in any of these assays. Unless noted, the call rests on the fitted dose curve; in most records, active means well fitted curve in the direction sought with a large enough effect; inconclusive means small, poorly fitted or top-dose-only effect, or another doubt; inactive means no such curve, though single readings can be large; an effect the other way counts as inactive or inconclusive.

SMILES | AmpC inh detg | AMA1 RON2 block | NS1 inh | AmpC no deterg | NS1 inh valid | others
N#C[C@@H](N=Nc1ccccc1C(=O)O)C(N)=O | / | / | 0% | / | /
COc1ccccc1/C=C/C(=O)NCC(=O)N/N=C/c1cccnc1 | 5% | 10% | 8% | -30% | /
O=S(=O)(Cc1cc(Sc2ccc(Cl)cc2)nc(-c2ccccc2)n1)c1ccccc1 | 1% | -6% | -2% | -15% | /
Cc1ccc(C2(C)NC(=O)N(CC(=O)NCCC3=CCCCC3)C2=O)cc1 (stereo not given) | 3% | -15% | 11µM* | 14% | 14
O=C(NNS(=O)(=O)c1ccc(C(F)(F)F)cc1)c1cnn(-c2ccccc2)c1C(F)(F)F | 2% | 16% | 8% | -9% | /
CN(C)c1ccc(N=Cc2nc(-c3ccccc3)oc2O)cc1 | -9% | -8% | -6% | -31% | /
C=CCNC(=O)/C(C#N)=C/c1cn(-c2ccccc2)nc1-c1ccc(OC)c([N+](=O)[O-])c1 | 14% | 17% | ? | 17% | 30
CCc1ccccc1NC(=O)CNC(=O)CCc1nc2sc3c(c2c(=O)[nH]1)CCCC3 | ? | -18% | / | 32µM* | /
O=C(NCc1ccco1)c1cccc2ccccc12 | ? | -1% | -7% | -23% | /
CCOC(=O)c1c(C)[nH]c(C)c1S(=O)(=O)N1CCCC(C(=O)NCc2ccc(N(C)C)cc2)C1 (stereo not given) | -6% | / | / | / | /
CCN1CCN(Cc2c(O)ccc3c2O/C(=C\C=C\c2ccccc2)C3=O)CC1 | ? | -7% | 10µM* | 169% | -35
C=CCNc1nc(NCc2ccc(N(C)C)cc2)c2sc(-c3ccccc3)cc2n1 | / | 2.8µM* | / | / | /
Cc1ccc(C)c(N2CCN(C(=O)c3cc4ccccc4oc3=O)CC2)c1 | -10% | -3% | -10% | 53% | /
Cn1c(=O)[nH]c(=O)c2c1nc(Br)n2CC(O)COc1ccccc1 (stereo not given) | -4% | 12% | 7.1µM* | -21% | -2
CCOC(=O)SC1=N/C(=C\c2ccc(N(C)C)cc2)C(=O)S1 | 0% | ? | -6% | -18% | /
CC1=NN=C(c2ccc(N)cc2)c2cc3c(cc2C1)OCO3 | -3% | -7% | 35µM* | 19% | 11
Cc1ccc(COC(=O)CN2C(=O)NC3(CCCCC3C)C2=O)cc1 (stereo not given) | 10% | 5% | / | 1% | /
Fc1ccccc1N1CCN(C2CCN(Cc3c[nH]c4ccccc34)CC2)CC1 | -20% | 24% | 25µM* | 8% | -16
CCOC(=O)/C=C/C(=O)Nc1ccc(S(=O)(=O)N2CCCCCC2)cc1 | -3% | 9% | -2% | -36% | /
Cc1ccc(S(=O)(=O)n2nc(C)cc2N)cc1 | 0% | 28% | 22µM* | -2% | 3
Cc1cccc(Nc2nnc(SC/C(O)=C(\C#N)c3nc4ccccc4[nH]3)s2)c1 | 4% | 96% | 13µM* | -22% | 11
O=C(NCc1ccccc1)c1cc(C2CCCCN2C(=O)OCCF)on1 (stereo not given) | / | -4% | / | / | /
CC1(C)SC(=S)N(NC(=O)Nc2ccccc2)C1N(O)C(=O)Nc1cccc2ccccc12 (stereo not given) | 9% | 30% | 22µM* | -10% | 9
CCN(C(=O)COC(=O)CCC(=O)c1cccs1)c1c(N)n(Cc2ccccc2)c(=O)[nH]c1=O | -15% | 10% | / | -6% | /
O=C(C[n+]1cccc2ccccc21)c1ccc(Br)cc1 | ? | 13% | 11% | -22% | /
SMILES | AmpC inh detg | AMA1 RON2 block | NS1 inh | AmpC no deterg | NS1 inh valid | others
COc1ccccc1N1CCN(C2CCCN(C(=O)c3cscn3)C2)CC1 (stereo not given) | -4% | -1% | ? | -10% | -13
CC(NC(=O)C1CCCN(S(=O)(=O)c2cnc[nH]2)C1)c1ccccc1 (stereo not given) | ? | -3% | 4% | -12% | /
COc1ccc(-c2noc(CCC(=O)O)n2)cc1 | ? | 3% | 3.5µM* | 10% | -30
CN(C)S(=O)(=O)c1ccc2oc(SCC(=O)NCC(F)(F)F)nc2c1 | 3% | 5% | 10µM* | -18% | 3
COc1cc(C(=S)N2CCCC2)cc(OC)c1O | -1% | -6% | 4µM* | -6% | 6
O=C(COc1coc(CN2CCCc3ccccc32)cc1=O)Nc1ccccc1 | -24% | 9% | / | -18% | /
CCN(CC)C(=O)CSc1nc(O)cc(=O)n1-c1ccccc1OC | -10% | -1% | 8.9µM* | -5% | 37
COCCCNC(=O)C1CCN(C(=O)c2cnn(-c3ccccc3)c2-n2cccc2)CC1 | 13% | / | / | / | /
COc1ccc(-c2[nH]c3ccccc3c2SCCNC(=O)c2cc3ccccc3oc2=O)cc1 | -6% | -8% | 10µM* | -35% | 2
CC1CN(CCOc2ccc([N+](=O)[O-])cc2)CC(C)O1 (stereo not given) | -10% | -15% | -2% | -15% | /
Oc1ccccc1Nc1ccccn1 | 1% | 7% | ? | -15% | 1
COc1cc(/C=C/C(=O)c2c(O)cc(C)oc2=O)cc(OC)c1O | -9% | -4% | 1% | 0% | /
Nc1ccc(N2CCN(c3cccc(Cl)c3)CC2)cc1 | 8% | ? | ? | -2% | /
O=C(c1cc2ccccc2o1)N1CCN(S(=O)(=O)c2cccs2)CC1 | 1% | 4% | 10µM* | -5% | 14
Cc1ccsc1/C=C(\CC(=O)O)c1nc2ccccc2o1 | -1% | 7% | -64% | -14% | /
CCS(=O)(=O)Nc1cccc(C2=NN(S(=O)(=O)c3ccccc3)C(c3cccs3)C2)c1 (stereo not given) | 6% | -10% | 10µM* | -12% | 17
COCC(=O)NCc1ccc2c(c1)cc(C)n2C | -3% | -20% | 7% | 7% | /
COCCCN(C(=S)NC(=O)C(C)(C)C)c1c(N)n(Cc2ccccc2)c(=O)[nH]c1=O | 10% | 60% | -1% | -15% | /
COc1ccc(CCN(C)C2CCCN(S(=O)(=O)c3ccccc3)C2)cc1OC (stereo not given) | 0% | -1% | 16% | 139% | /
Cc1ccc(C(O)Cn2cc([N+](=O)[O-])nc2C)cc1 (stereo not given) | 0% | 0% | ? | -2% | 8
CCC[n+]1c2ccccc2cc2ccccc21 | ? | -3% | -44% | -22% | /
